TPT1 inhibitor – Candida albicans TPT1 enzyme inhibitors, primary screen, biochemical, fluorescence polarization. recombinant caTPT1, FP RNA substrate dephosphorylation. inhibition, % at 5 µM. 300,000 compounds, 0.81% hits. AID 1962, 2009;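 active means inhibition above the mean of all tested compounds plus 3 SD, set per screening campaign, cut at about 24% in these data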
IDE cell inh – human IDE inhibitors in live cells, primary screen, fluorescence polarization, HEK cells, FAbetaB substrate; Insulin-degrading enzyme (Homo sapiens), P14735; FAbetaB cleavage; inhibition, % at 5.59 µM; 320,000 compounds, 0.41% hits; AID 434962, 2010;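 active means percent inhibition above the average of all tested compounds plus 3 SD, set per screening campaign, cut at about 16% in these data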;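 further: IDE supplied by intact live HEK cells; FP after avidin binding of uncleaved biotin substrate so inhibition keeps polarization high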
Target sequence (P14735 whole entry, looked up): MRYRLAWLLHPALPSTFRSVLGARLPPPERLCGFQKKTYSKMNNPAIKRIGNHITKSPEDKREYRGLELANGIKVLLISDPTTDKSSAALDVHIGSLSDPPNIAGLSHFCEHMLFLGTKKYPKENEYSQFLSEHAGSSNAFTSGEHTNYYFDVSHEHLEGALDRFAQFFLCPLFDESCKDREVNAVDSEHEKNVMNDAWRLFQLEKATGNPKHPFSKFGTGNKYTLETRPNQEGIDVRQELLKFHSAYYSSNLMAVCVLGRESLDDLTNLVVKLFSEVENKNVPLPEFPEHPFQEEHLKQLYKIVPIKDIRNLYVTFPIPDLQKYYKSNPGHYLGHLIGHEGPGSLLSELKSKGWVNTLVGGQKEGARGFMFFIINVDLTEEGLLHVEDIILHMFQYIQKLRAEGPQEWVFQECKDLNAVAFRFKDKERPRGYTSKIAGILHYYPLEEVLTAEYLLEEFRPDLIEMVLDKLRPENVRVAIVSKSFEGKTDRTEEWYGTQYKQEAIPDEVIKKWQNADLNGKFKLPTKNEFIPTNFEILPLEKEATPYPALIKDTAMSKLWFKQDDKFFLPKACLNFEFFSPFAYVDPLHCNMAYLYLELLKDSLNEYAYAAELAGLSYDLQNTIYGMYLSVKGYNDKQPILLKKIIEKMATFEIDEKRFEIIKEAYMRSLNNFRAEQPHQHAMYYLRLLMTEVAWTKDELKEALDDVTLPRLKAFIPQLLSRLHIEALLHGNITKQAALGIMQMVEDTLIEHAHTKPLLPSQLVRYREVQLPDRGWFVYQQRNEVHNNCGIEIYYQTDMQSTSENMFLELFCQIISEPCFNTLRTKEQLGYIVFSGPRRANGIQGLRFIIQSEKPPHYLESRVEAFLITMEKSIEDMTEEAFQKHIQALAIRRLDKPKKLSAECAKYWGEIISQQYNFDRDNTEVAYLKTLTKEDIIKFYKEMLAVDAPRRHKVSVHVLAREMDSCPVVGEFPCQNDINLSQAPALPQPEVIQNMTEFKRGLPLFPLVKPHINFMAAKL
CRFBP-R2 block – antagonists of CRF-BP/CRF-R2 complex, primary screen, cell-based, HEK293, calcium dye fluorescence, uHTS; CRF-induced calcium fluorescence; inhibition, % at 11.8 µM; 350,000 compounds, 0.59% hits; AID 588475, 2011;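 active means inhibition of the ligand-induced calcium signal above about 50% at the single tested concentration, limit read from the data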
CRFBP-R2 agonist – agonists of CRF-BP/CRF-R2 complex, primary screen, cell-based, HEK293, calcium dye fluorescence, uHTS. CRF-binding protein / CRF receptor 2 complex (human). calcium dye fluorescence (FLIPR); percent of saturating CRF peptide response. 350,000 compounds, 0.46% hits. activation, % at 13.2 µM;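 active means activation of at least 50%, plus an integration ratio under a set limit after plate pattern correction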
IDE cell activ – human IDE activators in live cells, primary screen, fluorescence polarization, HEK cells, FAbeta-B substrate | FAbeta-B cleavage; 0% vehicle, 100% cell-free pure enzyme wells | activation, % at 5.96 µM | 340,000 compounds, 0.073% hits;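 active means activation above the mean of all tested compounds plus 3 SD, set per screening campaign, cut at about 17% in these data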
Myeloid diff MLP – induction of myeloid progenitor differentiation, primary screen, cell-based, flow cytometry, MLPCN library; 360,000 compounds, 1% hits; ER-HoxA9 myeloid progenitors, lysozyme-GFP differentiation; calls only at 10 µM; AID 624256, 2012;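 active means normalized GFP-positive differentiation at or above the plate's own cutoff, the solvent-only control mean plus 3 SD; inconclusive means no clear call, values can overlap the other calls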;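 further: cells exposed to compound for four days before flow analysis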
caTPT1 confirm – Candida albicans TPT1 inhibitors, confirmation, biochemical, fluorescence polarization, triplicate; shares compounds with TPT1 inhibitor; recombinant caTPT1, RNase T1 coupled; inhibition, % at 5 µM; 2,400 compounds, 74% hits; AID 2149, 2009;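 active means inhibition above the primary screen limit, the mean inhibition of all tested compounds plus 3 SD, cut at about 25% in these data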
RNase T1 counter – RNase T1 inhibitors, counter-screen for TPT1 inhibitor project, biochemical, fluorescence polarization | 2,400 compounds, 83% hits | inhibition, % at 5 µM | shares compounds with TPT1 inhibitor | RNase T1 cleavage, 1536-well;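 active means inhibition above the solvent-only control well mean plus 3 SD, limit set per screening run, cut at about 23% in these data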;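 further: inhibitors block cleavage so intact labeled substrate keeps polarization high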
A number is an active result; 0 = inactive; ? = inconclusive; - = not tested or not shown; + = active, no number. Most compounds without a hit are left out; they make up all but 2.6% or so of the library.

SMILES | TPT1 inhibitor | IDE cell inh | CRFBP-R2 block | CRFBP-R2 agonist | IDE cell activ | Myeloid diff MLP | caTPT1 confirm | RNase T1 counter
CC(=O)Nc1ccc(/C=C2\Sc3ccccc3C2=O)cc1 | 35 | 0 | 0 | 0 | 0 | 0 | 41 | 46
CCOC(=O)/C(C#N)=C/c1ccc(OC(=O)c2ccccn2)cc1 | 0 | 0 | 0 | 0 | 0 | ? | - | -
O=C(NC(=S)NCCN1CCOCC1)c1ccccc1 | 0 | 0 | 0 | 0 | 0 | 0 | - | -
O=C(O)CCCN1C(=O)/C(=C/C=C/c2ccco2)SC1=S | 84 | 0 | 0 | 0 | 0 | 0 | 37 | 38
CCOC(=O)N1CCN(C(=O)c2ccc(Cn3c(=S)[nH]c4cc5c(cc4c3=O)OCO5)cc2)CC1 | 0 | 0 | 0 | 0 | 0 | 0 | - | -
O=C(/C=C/c1ccc(Cl)cc1)N1CCOCC1 | 0 | 0 | 0 | 0 | 0 | 0 | - | -
CCOC(=O)c1[nH]c(C)c(C(=O)Nc2ccc(C)c(Cl)c2)c1C | 28 | 0 | 0 | 0 | 0 | 0 | 0 | 0
Cc1ccc(-n2ncc3c2CC(C)(C)CC3NC(=O)c2c(C)noc2C)cc1 (stereo not given) | - | - | 0 | 0 | 0 | ? | - | -
CCOC(=O)/C=C1\SCC(=O)N1Cc1nnc(-c2ccccc2Br)o1 | 31 | 0 | 0 | 0 | 0 | 0 | 31 | 40
Cc1cccnc1C(NC(=O)C1CCN(CCCc2ccccc2)CC1)c1ccc(F)cc1 (stereo not given) | - | - | - | - | - | 0 | - | -
COc1ccccc1N1CCN(C(=O)c2ccc3c(c2)NC(=O)C(CSCc2ccccc2C)N3)CC1 (stereo not given) | 75 | 0 | - | - | - | - | 0 | 26
CN1CCc2c(sc3c2C(=O)NC(c2cn(Cc4ccccc4)c4ccccc24)N3)C1 (stereo not given) | 66.8 | 0 | 0 | 0 | 0 | 0 | 74.8 | 84.8
Clc1cccc(-c2nc3c4ccccc4ccn3c2Cc2ccsc2)c1 | - | - | - | - | - | 0 | - | -
CC(C)[C@H](CO)Nc1nc(Nc2ccc(Cl)c(C(=O)O)c2)c2ncn(C(C)C)c2n1 | 0 | 0 | 0 | 0 | 0 | 0 | - | -
Cc1cc(NC(=O)C2CCN(S(=O)(=O)c3cccs3)CC2)no1 | 0 | 0 | 0 | 0 | 0 | 0 | - | -
Cn1cc(CNCc2ccccc2OCC(O)CN2CCc3ccccc3C2)cn1 (stereo not given) | 26 | 0 | 0 | 0 | 0 | 0 | 0 | 0
O=C(Nc1nccs1)c1ccc(N2C(=O)C3CCCCC3C2=O)cc1 (stereo not given) | 65 | 0 | 0 | 0 | 0 | 0 | 0 | 0
O=C(CCN1C(=O)/C(=C/c2cccs2)SC1=S)Nc1ccccc1O | 24 | 0 | 0 | 0 | 0 | 0 | 25 | 36
CCN(CC)c1ccc(-c2sc(Nc3ccccc3)n[n+]2-c2ccc(F)cc2)cc1 | 94.7 | 0 | 0 | 0 | 0 | + | 120.5 | 116.7
O=C(CCN1C(=O)/C(=C/c2cccs2)SC1=S)Nc1cccc(C(=O)O)c1 | 53 | 0 | 0 | 0 | 0 | 0 | 48 | 63
O=C(Nc1ccc2oc(-c3ccncc3)nc2c1)c1ccc2c(c1)OCO2 | 0 | 0 | 0 | 0 | 0 | 0 | - | -
O=C(CCc1nc2ccccc2c(=O)[nH]1)N1CCN(c2ccc(F)cc2)CC1 | 0 | 0 | 0 | 0 | 0 | 0 | - | -
Cc1cc(/C=C2/SC(=S)N(c3cccc(Cl)c3)C2=O)c(C)n1-c1cccnc1 | 114 | 0 | 0 | 0 | 0 | + | 88 | 99
O=C1/C(=C\c2ccc(O)c(O)c2)N=C2CCCCCN12 | 27 | 0 | 0 | 0 | 0 | 0 | 45 | 47
O=C(Nc1cc(-c2ccccc2)nn1C1CCCCC1)c1ccc(Cl)cc1 | - | 0 | 0 | 0 | 0 | 0 | - | -
SMILES | TPT1 inhibitor | IDE cell inh | CRFBP-R2 block | CRFBP-R2 agonist | IDE cell activ | Myeloid diff MLP | caTPT1 confirm | RNase T1 counter
COc1ccc(Nc2nc3cc(C)ccc3cc2C#N)c(OC)c1 | 0 | 0 | 0 | 0 | 0 | ? | - | -
CCc1nnc(NS(=O)(=O)c2ccc(N/C=C(\C=O)c3nc4cc(Cl)ccc4o3)cc2)s1 | 80.5 | 0 | 0 | 0 | 0 | 0 | 0 | 0
CCOC(=O)C1=CCC(c2ccccc2C(F)(F)F)N(S(=O)(=O)c2ccc(C)cc2)C1 (stereo not given) | - | - | - | - | - | 0 | - | -
CCN1CCc2c(sc(NC(=O)c3ccc(S(=O)(=O)N4CCCC4)cc3)c2C(=O)NC)C1 | 0 | 0 | 0 | 0 | 0 | 0 | - | -
CC1CCN(c2nc(-c3cccnc3)nc3scc(-c4ccccc4)c23)CC1 | 0 | 0 | 0 | 0 | 0 | 0 | - | -
COC(=O)c1cc(S(=O)(=O)Nc2cccc(-c3cnco3)c2)oc1C | 0 | 0 | 0 | 0 | 0 | 0 | - | -
COc1ccc(CN2CCN(Cc3cc(=O)oc4cc(C)ccc34)CC2)c(OC)c1OC | 26 | 0 | 0 | 0 | 0 | 0 | 0 | 0
CN1CCc2nc(NC(=O)c3cccc(S(=O)(=O)N4CCc5ccccc54)c3)sc2C1 | 49 | 0 | 0 | 0 | 0 | 0 | 0 | 29
Oc1oc(-c2ccccc2)nc1C=NCc1ccccc1 | 0 | 0 | 0 | 0 | 0 | 0 | - | -
CCn1c(O)c(C=Nc2ccccc2)sc1=S | 24.8 | 0 | 0 | 0 | - | - | 0 | 27.6
CC(/C=C1\SC(=S)N(NS(=O)(=O)c2ccc(C)cc2)C1=O)=C\c1ccccc1 | 0 | 0 | 0 | 0 | 0 | 0 | - | -
Cc1cc2c(c(=O)o1)C1(C(=O)N(CC(=O)O)c3ccccc31)C(C#N)=C(N)O2 (stereo not given) | 37 | 0 | 0 | 0 | 0 | 0 | 42 | 49
Cn1c(C(=O)NC2CCCCC2)cc2c(=O)n(C)c3ccccc3c21 | 67 | 0 | 0 | 0 | 0 | 0 | 0 | 0
CC1(c2nnc(Cc3ccccc3)o2)CC(c2ccc(Cl)cc2)=NO1 (stereo not given) | 0 | 0 | 0 | 0 | 0 | 0 | - | -
O=[N+]([O-])c1ccc(N2CCCCC2)cc1N1CCOCC1 | 25 | 0 | 0 | 0 | 0 | 0 | 0 | 0
CCCCNc1cc(NC(C)=O)cc2cc(OC)c(OC)cc12 | 70 | 0 | 0 | 0 | 0 | 0 | 61 | 73
CCOC(=O)C1=CCN(S(=O)(=O)c2ccccc2C)C1c1ccc(C)cc1 (stereo not given) | - | - | - | - | - | 0 | - | -
COc1ccc2[nH]c3c(=O)n4c(nc3c2c1)SCC4 | 0 | 0 | 0 | 0 | 0 | 0 | - | -

Screens as filed in PubChem BioAssay.
